Values joined by “and” are separate entries in the source; they are usually repeats but may differ in a detail not shown here. Equal entries are not always repeated. More than one record can exist for a structure, and the calls need not agree. Active and inactive are the calls of the source. How the source made its calls: active means hit-call score of the fitted dose curve at least 0.9, where 1 is the maximum; inactive means score below 0.9.

This is an account of results in PubChem BioAssay (EPA / NIEHS).

Read-out in this assay: Interferon-gamma inducible Protein 10 (IP10), CXCL10 (gene 3627)
The assay is described as follows: BSK_BE3C_IP10: BioMAP Diversity Plus: BE3C Assay for Interferon-gamma inducible Protein 10 (IP10) Biomarker Activity (AID 2283034). The note with it: primary human bronchial epithelial cells; actives raise or lower the signal. The procedure: BSK_BE3C is a cell-based, multiplexed-readout assay that uses bronchial epithelial cell, a human lung primary cell, with measurements taken at 24 hours after chemical dosing in a 96-well plate.BSK_BE3C_IP10 is an assay component measured in the BSK_BE3C assay. It measures IP-10 antibody related to regulation of gene expression using ELISA technology.Data from the assay component BSK_BE3C_IP10 was analyzed into 1 assay endpoint. This assay endpoint, BSK_BE3C_IP10, was analyzed with bidirectional fitting relative to DMSO as the negative control and baseline of activity. Using a type of binding reporter, gain or loss-of-signal activity can be used to understand changes in the signaling as they relate to the gene CXCL10. Furthermore, this assay endpoint can be referred to as a primary readout, because this assay has produced multiple assay endpoints where this one serves a signaling function. To generalize the intended target to other relatable targets, this assay endpoint is annotated to the cytokine intended target family, where the subfamily is chemotactic factor.
The levels of cell surface (or secreted, indicated by the prefix "s") biomarker endpoints were measured by ELISA. Overt cytotoxicity to cells in confluent adherent cultures (all systems other than the BT system) was assessed by measuring total protein levels using sulforhodamine B (SRB) staining in parallel cultures at the time of biomarker measurements, indicated as SRB endpoints. For proliferation assays for adherent cell types, individual cell types are cultured at sub-confluence and relative cell numbers quantified by SRB staining at time points optimized for each system (48 h: 3C and CASM3C systems; 72 h: BT and HDF3CGF systems; 96 h: SAg system). SRB was performed by staining cells with 0.1% SRB after fixation with 10% TCA and reading wells at 560 nm.Viability and proliferation of PBMC (T cells) was quantified by Alamar Blue reduction for the SAg and BT systems. For PBMC viability (referred to as PBMC Cytotoxicity within the assay endpoint names), cells were plated (75,000/well in a 96-well plate) and then chemical samples added for 1 h before addition of activators, SEB and TSST-1 (20 ng/mL final concentration each). Cells were incubated for 90 h. Then, Alamar Blue (20 uL/well) (Invitrogen, Cat DAL1100) was added for 6 h, and the plates were read with a fluorescence microplate reader at 546/580 nm (excitation/emission). For PBMC proliferation, cells were plated and activated as above but incubated for only 16 h prior to addition of Alamar Blue. Plates were read after 6 h.
With `CN(C)c1ccc(C(=C2C=CC(=[N+](C)C)C=C2)c2ccccc2)cc1`, the concentration at half-maximal activity (AC50) is 0.202 µM (active).

For the molecule `C=CC(C)(CCC=C(C)C)OC(C)=O` (stereo not given), the AC50 is 26.6 µM (active).

Consider `O=C(CC(=O)C(F)(F)C(F)(F)C(F)(F)F)c1cccs1`, for which the AC50 was 19.5 µM (active) and 18.9 µM (active).

For the molecule `O=C(NCc1ncc(C(F)(F)F)cc1Cl)c1c(Cl)cccc1Cl`, the result was inactive.

Regarding `O=S(=O)(O)C(F)(F)C(F)(F)C(F)(F)C(F)(F)C(F)(F)C(F)(F)C(F)(F)C(F)(F)C(F)(F)C(F)(F)F`, the AC50 was 13.3 µM (active) and 12 µM (active).

For the molecule `O=C(CCCN1CCC(O)(c2ccc(Cl)cc2)CC1)c1ccc(F)cc1`, the outcome was inactive.

For the molecule `O=C1OC2(c3ccccc31)c1cc(I)c(O)c(I)c1Oc1c2cc(I)c(O)c1I`, the concentration at half-maximal activity (AC50) was 13.6 µM (active).

Turning to `OCC(CO)(CBr)CBr`, the outcome was inactive.

In the case of `CN(Cc1cnc2nc(N)nc(N)c2n1)c1ccc(C(=O)N[C@@H](CCC(=O)O)C(=O)O)cc1`, the result was inactive.

With `C=CC(=O)OCCC(F)(F)C(F)(F)C(F)(F)C(F)(F)C(F)(F)C(F)(F)C(F)(F)C(F)(F)F`, the result was inactive.

For `C=CC(=C)CC/C=C(\C)CCC=C(C)C`, the outcome was inactive.

`CCCCCc1ccc(O)cc1`: the AC50 was 16.6 µM (active).

As to `Oc1ccc(Cc2ccccc2O)cc1`, the result was inactive.

As to `O=C(c1ccccc1)c1ccccc1`, the result was inactive.

Take `OCCN1CN(CCO)CN(CCO)C1`: the result was inactive.

As for `COc1cccc(O)c1`, the result was inactive.

On to `CC(C)(C)c1ccc(O)c(O)c1`, for which the outcome was inactive.

On to `N=C(N)c1ccc(OCCCCCOc2ccc(C(=N)N)cc2)cc1`, for which the AC50 was 24.1 µM (active).

Consider `CS(=O)(=O)c1ccc([C@@H](CC2CCCC2)C(=O)Nc2cnccn2)cc1Cl`, for which the AC50 is 31 µM (active).

In the case of `CCCCCCCCCCCCCCC`, the outcome was inactive.

Take `O=C1NS(=O)(=O)c2ccccc21`: the outcome was inactive.

As to `Cc1[nH]nc2c1N=C(c1ccccc1Cl)c1cc([N+](=O)[O-])ccc1N2`, the concentration at half-maximal activity (AC50) is 12.2 µM (active).

Turning to `O=C(O)CCC(F)(F)C(F)(F)C(F)(F)C(F)(F)C(F)(F)C(F)(F)F`, the result was inactive.

Take `CC[N+](CC)(CC)Cc1ccccc1`: the outcome was inactive.

For the molecule `Oc1cc2ccccc2cc1O`, the outcome was inactive.

As for `O=C(O)C(F)(F)OC(F)(F)C(F)(F)OC(F)(F)C(F)(F)OC(F)(F)C(F)(F)C(F)(F)C(F)(F)F`, the AC50 was 4.85 µM (active) and 4.88 µM (active).

In the case of `CCCCC(CC)C(=O)O` (stereo not given), the outcome was inactive.

In the case of `OCC(F)(F)C(F)(F)C(F)(F)C(F)(F)C(F)(F)C(F)(F)C(F)(F)C(F)(F)C(F)(F)C(F)(F)C(F)(F)F`, the result was inactive and the AC50 was 0.218 µM (active).

As to `CCCCC(CC)C(=O)OCCOCCOCCOCCOC(=O)C(CC)CCCC` (stereo not given), the outcome was inactive.

For `O=P(O)(O)CCC(F)(F)C(F)(F)C(F)(F)C(F)(F)C(F)(F)C(F)(F)F`, the AC50 was 3.21 µM (active) and the outcome was inactive.

On to `CCOC(=O)CN[C@@H](C(=O)N1CC[C@H]1C(=O)NCc1ccc(/C(N)=N/O)cc1)C1CCCCC1`, for which the result was inactive.

On to `CN(C)CCOC(c1ccccc1)c1ccccc1`, for which the outcome was inactive.

With `O=C1c2ccc(O)c(O)c2C(=O)c2c(O)ccc(O)c21`, the outcome was inactive.

Consider `O=C(O)CCC(F)(F)C(F)(F)C(F)(F)C(F)(F)C(F)(F)F`, for which the result was inactive.

Turning to `COCN(COC)c1nc(N(COC)COC)nc(N(COC)COC)n1`, the result was inactive.

With `CN(CCO)S(=O)(=O)C(F)(F)C(F)(F)C(F)(F)C(F)(F)C(F)(F)C(F)(F)C(F)(F)C(F)(F)F`, the outcome was inactive.

With `CC(=O)Nc1ccc(O)cc1`, the outcome was inactive.

For the molecule `CCCCc1oc2ccccc2c1C(=O)c1cc(I)c(OCCN(CC)CC)c(I)c1`, the concentration at half-maximal activity (AC50) was 12 µM (active).
